Reference: PubChem BioAssay AID1159580 (chemical genetic matrix, 2015)
The whole screen tested about 5,500 compounds, of which about 2,000 (36%) were called active. About 18% were inconclusive and are not listed. Rule as the data show it: active = normalized growth mostly below about 0.91 (no sharp cut-off); inconclusive = no clear call, values can overlap the other calls; inactive = mostly above about 0.92. The list shows a part of the results.

Assay: chemical genetic growth profiling, strain panel (AID 1159580);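 also: tested at 20 µM; growth read once vehicle control cultures reached saturation at 30 °C; 1 = growth at the plate median or of vehicle wells; lower values mean less growth of the strain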
Conditions: growth OD
[1] = S. cerevisiae deletion strains, locus YGR078C, strain PAC10, stronger effect = lower value
[2] = S. cerevisiae deletion strains, locus YJR075W, strain HOC1, stronger effect = lower value
[3] = S. cerevisiae deletion strains, locus YNL153C, strain GIM3, stronger effect = lower value
[4] = S. cerevisiae deletion strains, locus YPL241C, strain CIN2, stronger effect = lower value

Measured: normalized growth

COc1cc2c(cc1OC)-c1cc(=Nc3c(C)cc(C)cc3C)n(C)c(=O)n1CC2
inactive: S. cerevisiae deletion strains, locus YAL040C, strain CLN3, stronger effect = lower value 0.995 | S. cerevisiae deletion strains, locus YCL061C, strain MRC1 (second series), stronger effect = lower value 0.998 | S. cerevisiae deletion strains, locus YDR363W, strain ESC2, stronger effect = lower value 1 | S. cerevisiae deletion strains, locus YER002W, strain NOP16, stronger effect = lower value 1.02 | [1] 1.01 | [2] 0.97 | S. cerevisiae deletion strains, locus YMR307W, strain GAS1, stronger effect = lower value 0.998 | [3] 0.999 | S. cerevisiae deletion strains, locus YNL175C, strain NOP13, stronger effect = lower value 0.996 | S. cerevisiae deletion strains, locus YNL197C, strain WHI3, stronger effect = lower value 1.01 | S. cerevisiae deletion strains, locus YNL224C, strain SQS1, stronger effect = lower value 1.01 | S. cerevisiae deletion strains, locus YOR083W, strain WHI5 (second series), stronger effect = lower value 1.02 | [4] 0.993

c1cc(C2CCCCC2)ccc1C1CCCCC1
inactive: S. cerevisiae deletion strains, locus YAL013W, strain DEP1, stronger effect = lower value 1.01 | S. cerevisiae deletion strains, locus YBR229C, strain ROT2, stronger effect = lower value 1 | S. cerevisiae deletion strains, locus YCL061C, strain MRC1, stronger effect = lower value 0.965 | S. cerevisiae deletion strains, locus YDL101C, strain DUN1, stronger effect = lower value 0.968 | S. cerevisiae deletion strains, locus YDR150W, strain NUM1, stronger effect = lower value 0.958 | S. cerevisiae deletion strains, locus YEL061C, strain CIN8, stronger effect = lower value 1.01 | [1] 0.982 | S. cerevisiae deletion strains, locus YHR030C, strain SLT2, stronger effect = lower value 0.878 | S. cerevisiae deletion strains, locus YHR087W, strain rtc3, stronger effect = lower value 1.04 | S. cerevisiae deletion strains, locus YJR043C, strain POL32, stronger effect = lower value 1 | [2] 1.03 | S. cerevisiae deletion strains, locus YLR039C, strain RIC1, stronger effect = lower value 1.05 | S. cerevisiae deletion strains, locus YLR058C, strain SHM2 (second series), stronger effect = lower value 1.02 | S. cerevisiae deletion strains, locus YLR085C, strain ARP6, stronger effect = lower value 1.04 | S. cerevisiae deletion strains, locus YLR262C, strain YPT6, stronger effect = lower value 1.04 | S. cerevisiae deletion strains, locus YML094W, strain GIM5, stronger effect = lower value 1.02 | S. cerevisiae deletion strains, locus YMR219W, strain ESC1, stronger effect = lower value 1.04 | S. cerevisiae deletion strains, locus YMR263W, strain SAP30, stronger effect = lower value 1 | [3] 0.983 | S. cerevisiae deletion strains, locus YNL298W, strain CLA4 (second series), stronger effect = lower value 0.987 | S. cerevisiae deletion strains, locus YNL322C, strain KRE1, stronger effect = lower value 1.01 | S. cerevisiae deletion strains, locus YNR030W, strain Alg12, stronger effect = lower value 0.967 | S. cerevisiae deletion strains, locus YOL006C, strain TOP1, stronger effect = lower value 0.893 | S. cerevisiae deletion strains, locus YPL055C, strain LGE1, stronger effect = lower value 1.05 | [4] 1 | S. cerevisiae deletion strains, locus YPR135W, strain CTF4, stronger effect = lower value 1.05 | S. cerevisiae strains, strain wild type, stronger effect = lower value 0.973
